Common to all, as to assay: log2 fold change, soluble protein after heating vs DMSO (PISA); higher = thermal stabilisation; K562 cells, 10 uM, 30 min; active = over 0.2 and 3.5 SD of the protein, either way, in both replicates (recomputed)
Compound in one experiment: CON(C)C(=O)N1N=C(c2cc(F)ccc2F)S[C@@]1(CCCN)c1ccccc1 [filanesib]
A digest of the protocol:
(§1)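 Soluble protein was defined as the supernatant after 21,000xg for 90 min. It came from K562 cells at 2×10^6 cells/mL given 10 μM compound for 30 min, heated in aliquots for 3 min across 48°C-58°C, pooled, and extracted in PBS with 0.5% NP-40 at 4°C, and was quantified by TMTpro 16plex LC-MS/MS with equalised channel sums. Thermal stability against control samples, from duplicates, is reported as log2 fold change.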

Compound in the next experiment: CO[C@H]1C[C@@H]2CC[C@@H](C)[C@@](O)(O2)C(=O)C(=O)N2CCCC[C@H]2C(=O)O[C@H]([C@H](C)C[C@@H]2CC[C@H](n3cnnn3)[C@H](OC)C2)CC(=O)[C@H](C)/C=C(\C)[C@@H](O)[C@@H](OC)C(=O)[C@H](C)C[C@H](C)/C=C/C=C/C=C/1C [zotarolimus]
A digest of the protocol:
as §1

Compound in the next experiment: COc1cc(C(=O)O)ccc1NC(=O)[C@@H]1N[C@@H](CC(C)(C)C)[C@](C#N)(c2ccc(Cl)cc2F)[C@H]1c1cccc(Cl)c1F [idasanutlin]
The procedure, abridged: as §1

Compound in another experiment: COc1cc(Nc2ncc3c(n2)-c2ccc(Cl)cc2C(c2c(F)cccc2OC)=NC3)ccc1C(=O)O [alisertib]
A digest of the protocol: as §1

Compound in experiment [1]: COc1cc2nc(-c3cc(F)ccc3O)nc(N[C@@H]3CNC[C@H]3C(C)(C)O)c2cc1OC
A digest of the protocol:
as §1

Compound in the next experiment: COc1cc2ncnc(Nc3ccc(F)c(Cl)c3)c2cc1OCCCN1CCOCC1 [gefitinib]
The procedure, abridged:
as §1

Compound in experiment [2]: COc1cccc2cc(-c3nc([C@H]4CC[C@H](C(=O)O)CC4)n4ncnc(N)c34)[nH]c12
A digest of the protocol: as §1

Compound in another experiment: CS(=O)(=O)CCNCc1ccc(-c2ccc3ncnc(Nc4ccc(OCc5cccc(F)c5)c(Cl)c4)c3c2)o1 [lapatinib]
A digest of the protocol: as §1

Compound in a further experiment: CS(=O)(=O)N1CCN(Cc2cc3nc(-c4cccc5[nH]ncc45)nc(N4CCOCC4)c3s2)CC1 [pictilisib]
A digest of the protocol:
as §1

Compound in experiment [3]: CS(=O)(=O)c1ccc(-c2cnc(N)c(C(=O)Nc3ccccc3)n2)cc1
The procedure, abridged:
as §1

Compound in experiment [4]: C[C@H](C1=CC=C(C=C1)C(=O)NC2=C3C=CNC3=NC=C2)N
The procedure, abridged:
as §1

Compound in the next experiment: C[C@H](Nc1ncnc2nc[nH]c12)c1cc2cccc(Cl)c2c(=O)n1-c1ccccc1 [duvelisib]
The procedure, abridged:
as §1

Compound in a further experiment: Cc1cc(Nc2cc(CN3CCOCC3)c3nc(C)c(Cc4ccc(Cl)cc4F)n3n2)n[nH]1 [gandotinib]
A digest of the protocol:
as §1

Compound in the next experiment: Cc1cc(Nc2cc(N3CCN(C)CC3)nc(Sc3ccc(NC(=O)C4CC4)cc3)n2)n[nH]1 [tozasertib]
The procedure, abridged:
as §1

Compound in experiment [5]: Cc1cc(SCc2sc(-c3ccc(C(F)(F)F)cc3)nc2C)ccc1OCC(=O)O
A digest of the protocol: as §1

Compound in the next experiment: Cc1ccc(C(=O)N(CCCN)[C@@H](c2nc3cc(Cl)ccc3c(=O)n2Cc2ccccc2)C(C)C)cc1 [ispinesib]
A digest of the protocol: as §1

Compound in experiment [6]: C[C@@H]1COCCN1C2=NC(=NC(=C2)C3(CC3)S(=O)(=O)C)C4=C5C=CNC5=CC=C4
The procedure, abridged: as §1

Compound in experiment [7]: COC1=CC=C(C=C1)CN2C=CC3=C2C=C(C=C3)C(=O)NO
A digest of the protocol:
as §1

Compound in another experiment: C[C@@H](Oc1cc(-c2cnn(C3CCNCC3)c2)cnc1N)c1c(Cl)ccc(F)c1Cl [crizotinib]
A digest of the protocol: as §1

Compound in the next experiment: Cc1ccc(-n2nc(C(C)(C)C)cc2NC(=O)Nc2ccc(OCCN3CCOCC3)c3ccccc23)cc1 [doramapimod]
The procedure, abridged: as §1

Targets with a hit are over-represented here; the source holds about 7,900 in all. About 0.6% of all pairs of compound and target were hits. Unmarked numbers belong to inactive results.

Sequence of UniProt Q9UIB8 (Q9UIB8 whole entry, looked up): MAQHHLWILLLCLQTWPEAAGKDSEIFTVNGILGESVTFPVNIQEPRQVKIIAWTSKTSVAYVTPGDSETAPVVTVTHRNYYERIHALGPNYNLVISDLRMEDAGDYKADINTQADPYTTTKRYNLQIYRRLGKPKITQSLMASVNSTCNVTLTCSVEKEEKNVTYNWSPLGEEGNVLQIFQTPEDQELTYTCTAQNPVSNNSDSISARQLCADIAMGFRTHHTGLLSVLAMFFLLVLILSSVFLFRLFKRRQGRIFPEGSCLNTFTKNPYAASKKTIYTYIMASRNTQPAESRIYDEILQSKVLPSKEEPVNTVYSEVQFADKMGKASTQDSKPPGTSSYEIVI
Sequence of UniProt Q14677 (Q14677 whole entry, looked up): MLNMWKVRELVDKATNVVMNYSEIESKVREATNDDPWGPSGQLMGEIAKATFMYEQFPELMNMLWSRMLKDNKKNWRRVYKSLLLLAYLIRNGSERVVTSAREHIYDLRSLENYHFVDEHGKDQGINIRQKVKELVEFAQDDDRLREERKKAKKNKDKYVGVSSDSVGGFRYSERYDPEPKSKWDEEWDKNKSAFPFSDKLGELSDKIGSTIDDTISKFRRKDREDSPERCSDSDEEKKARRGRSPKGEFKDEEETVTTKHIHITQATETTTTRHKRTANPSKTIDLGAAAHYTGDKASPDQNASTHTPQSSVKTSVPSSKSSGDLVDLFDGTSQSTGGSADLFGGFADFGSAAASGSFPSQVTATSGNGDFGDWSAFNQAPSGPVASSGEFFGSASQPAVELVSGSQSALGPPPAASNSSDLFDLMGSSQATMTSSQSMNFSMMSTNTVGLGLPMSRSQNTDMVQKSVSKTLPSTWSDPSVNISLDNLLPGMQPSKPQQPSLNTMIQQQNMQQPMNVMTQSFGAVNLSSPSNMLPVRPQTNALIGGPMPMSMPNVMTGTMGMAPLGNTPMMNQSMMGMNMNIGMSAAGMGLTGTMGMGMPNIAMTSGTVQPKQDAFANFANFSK
Sequence of UniProt O75122 (O75122 whole entry, looked up): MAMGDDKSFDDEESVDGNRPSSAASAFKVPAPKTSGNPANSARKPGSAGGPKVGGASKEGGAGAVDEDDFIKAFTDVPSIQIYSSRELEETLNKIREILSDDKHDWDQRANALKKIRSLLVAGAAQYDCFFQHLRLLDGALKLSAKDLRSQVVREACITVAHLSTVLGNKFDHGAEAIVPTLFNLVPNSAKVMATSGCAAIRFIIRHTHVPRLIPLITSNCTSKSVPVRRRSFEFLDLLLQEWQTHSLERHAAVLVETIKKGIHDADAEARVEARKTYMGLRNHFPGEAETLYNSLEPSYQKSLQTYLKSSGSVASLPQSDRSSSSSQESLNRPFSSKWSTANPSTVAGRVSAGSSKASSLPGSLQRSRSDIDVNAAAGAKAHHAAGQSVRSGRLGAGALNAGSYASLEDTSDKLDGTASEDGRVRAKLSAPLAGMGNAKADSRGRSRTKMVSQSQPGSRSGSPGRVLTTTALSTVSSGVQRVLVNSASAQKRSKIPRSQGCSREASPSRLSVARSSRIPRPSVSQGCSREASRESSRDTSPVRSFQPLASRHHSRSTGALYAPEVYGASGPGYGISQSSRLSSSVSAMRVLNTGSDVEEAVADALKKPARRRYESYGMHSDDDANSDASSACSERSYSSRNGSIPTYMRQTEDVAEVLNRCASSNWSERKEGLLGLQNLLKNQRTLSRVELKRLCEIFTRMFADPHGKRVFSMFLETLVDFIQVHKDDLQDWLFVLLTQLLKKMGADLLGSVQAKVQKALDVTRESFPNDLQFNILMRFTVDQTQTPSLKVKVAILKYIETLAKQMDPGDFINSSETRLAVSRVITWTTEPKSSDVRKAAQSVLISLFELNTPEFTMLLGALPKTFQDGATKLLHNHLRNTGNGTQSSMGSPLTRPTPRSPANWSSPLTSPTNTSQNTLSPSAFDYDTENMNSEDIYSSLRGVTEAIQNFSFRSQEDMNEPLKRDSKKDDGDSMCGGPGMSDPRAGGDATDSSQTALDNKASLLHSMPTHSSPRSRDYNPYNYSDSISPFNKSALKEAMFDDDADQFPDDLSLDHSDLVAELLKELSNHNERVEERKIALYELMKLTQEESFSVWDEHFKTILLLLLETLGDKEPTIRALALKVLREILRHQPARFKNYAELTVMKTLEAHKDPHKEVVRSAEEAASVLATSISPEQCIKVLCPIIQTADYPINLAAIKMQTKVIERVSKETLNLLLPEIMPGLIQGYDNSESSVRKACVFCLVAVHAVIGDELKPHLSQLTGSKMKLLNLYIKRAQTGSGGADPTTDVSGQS
Sequence of UniProt P51911 (P51911 whole entry, looked up): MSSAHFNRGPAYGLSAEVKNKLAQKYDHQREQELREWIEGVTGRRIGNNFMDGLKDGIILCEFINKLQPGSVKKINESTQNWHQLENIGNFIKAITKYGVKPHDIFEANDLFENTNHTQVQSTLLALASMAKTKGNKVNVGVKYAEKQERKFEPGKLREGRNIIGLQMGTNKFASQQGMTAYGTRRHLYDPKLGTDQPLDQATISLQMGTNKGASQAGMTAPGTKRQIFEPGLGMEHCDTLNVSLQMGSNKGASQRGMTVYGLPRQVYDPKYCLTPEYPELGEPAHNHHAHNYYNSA
Sequence of UniProt Q9UBY8 (Q9UBY8 whole entry, looked up): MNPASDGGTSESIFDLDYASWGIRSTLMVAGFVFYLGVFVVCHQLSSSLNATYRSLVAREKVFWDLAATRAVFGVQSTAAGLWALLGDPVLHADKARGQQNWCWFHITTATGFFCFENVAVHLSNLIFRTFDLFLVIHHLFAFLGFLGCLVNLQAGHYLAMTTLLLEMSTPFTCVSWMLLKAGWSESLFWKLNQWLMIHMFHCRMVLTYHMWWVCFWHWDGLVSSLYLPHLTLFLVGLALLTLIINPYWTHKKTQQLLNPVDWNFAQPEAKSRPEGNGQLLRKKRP
Sequence of UniProt Q9HCH3 (Q9HCH3 whole entry, looked up): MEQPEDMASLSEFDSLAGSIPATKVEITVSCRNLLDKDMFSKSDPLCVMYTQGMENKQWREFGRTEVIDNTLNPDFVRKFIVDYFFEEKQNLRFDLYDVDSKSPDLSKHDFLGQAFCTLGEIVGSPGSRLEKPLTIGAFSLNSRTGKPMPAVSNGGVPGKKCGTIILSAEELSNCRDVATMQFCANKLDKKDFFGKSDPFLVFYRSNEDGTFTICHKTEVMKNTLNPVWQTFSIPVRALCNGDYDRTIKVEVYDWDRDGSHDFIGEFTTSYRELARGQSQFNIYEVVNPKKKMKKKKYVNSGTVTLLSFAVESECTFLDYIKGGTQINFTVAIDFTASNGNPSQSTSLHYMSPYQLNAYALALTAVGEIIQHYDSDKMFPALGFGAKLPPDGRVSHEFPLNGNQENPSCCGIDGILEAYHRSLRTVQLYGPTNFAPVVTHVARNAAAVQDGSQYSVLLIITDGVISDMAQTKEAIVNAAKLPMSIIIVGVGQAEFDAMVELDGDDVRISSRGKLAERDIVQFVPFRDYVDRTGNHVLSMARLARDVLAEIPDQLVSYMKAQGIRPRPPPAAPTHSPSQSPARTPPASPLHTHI
Sequence of UniProt O95273 (O95273 whole entry, looked up): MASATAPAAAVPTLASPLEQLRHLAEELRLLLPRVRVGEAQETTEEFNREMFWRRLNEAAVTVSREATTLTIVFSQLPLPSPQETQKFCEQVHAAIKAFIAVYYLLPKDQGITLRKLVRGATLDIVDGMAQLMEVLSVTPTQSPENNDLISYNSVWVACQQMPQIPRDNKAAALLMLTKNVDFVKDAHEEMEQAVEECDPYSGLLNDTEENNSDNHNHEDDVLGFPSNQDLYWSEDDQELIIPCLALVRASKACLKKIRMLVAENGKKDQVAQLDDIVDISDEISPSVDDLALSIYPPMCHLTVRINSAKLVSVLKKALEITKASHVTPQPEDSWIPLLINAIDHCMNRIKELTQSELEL
Sequence of UniProt P34810 (P34810 whole entry, looked up): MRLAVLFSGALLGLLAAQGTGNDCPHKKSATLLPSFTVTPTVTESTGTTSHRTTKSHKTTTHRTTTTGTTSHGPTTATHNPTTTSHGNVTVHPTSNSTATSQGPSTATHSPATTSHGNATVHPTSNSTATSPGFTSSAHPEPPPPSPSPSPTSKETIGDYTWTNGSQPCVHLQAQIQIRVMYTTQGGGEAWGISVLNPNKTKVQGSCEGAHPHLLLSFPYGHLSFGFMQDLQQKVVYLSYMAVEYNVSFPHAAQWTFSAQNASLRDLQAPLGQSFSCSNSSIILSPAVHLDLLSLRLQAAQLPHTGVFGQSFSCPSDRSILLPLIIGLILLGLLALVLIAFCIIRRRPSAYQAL
Sequence of UniProt Q14194 (Q14194 whole entry, looked up): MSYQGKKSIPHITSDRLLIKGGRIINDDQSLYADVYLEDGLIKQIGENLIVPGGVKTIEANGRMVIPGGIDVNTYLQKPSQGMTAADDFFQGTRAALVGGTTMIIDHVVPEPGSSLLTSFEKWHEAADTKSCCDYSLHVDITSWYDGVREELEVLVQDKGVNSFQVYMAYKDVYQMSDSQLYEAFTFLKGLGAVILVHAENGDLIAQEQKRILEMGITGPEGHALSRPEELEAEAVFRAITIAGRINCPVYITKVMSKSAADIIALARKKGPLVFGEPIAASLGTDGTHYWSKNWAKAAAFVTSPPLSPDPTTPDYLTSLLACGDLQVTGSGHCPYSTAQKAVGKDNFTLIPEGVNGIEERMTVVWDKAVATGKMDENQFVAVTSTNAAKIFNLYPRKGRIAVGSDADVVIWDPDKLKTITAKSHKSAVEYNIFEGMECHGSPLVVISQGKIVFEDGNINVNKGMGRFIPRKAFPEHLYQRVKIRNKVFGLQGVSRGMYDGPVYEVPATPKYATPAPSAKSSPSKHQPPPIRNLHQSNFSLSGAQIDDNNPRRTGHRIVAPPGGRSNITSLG
Sequence of UniProt O75956 (O75956 whole entry, looked up): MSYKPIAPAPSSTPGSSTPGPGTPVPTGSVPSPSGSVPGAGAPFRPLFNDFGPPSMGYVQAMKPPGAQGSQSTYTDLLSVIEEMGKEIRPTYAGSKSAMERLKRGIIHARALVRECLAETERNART

Turning to CORO2A (UniProt Q92828), the log2 fold change with filanesib is -0.035; with zotarolimus, -0.049; with idasanutlin, -0.071; in the experiment with alisertib, 0.035; in experiment [1] it was -0.057; with gefitinib, -0.097. Further, the log2 fold change in experiment [2] was -0.02; with lapatinib, -0.011; with pictilisib it was -0.11; in [3], -0.085; in [4] it was 0.101; in the experiment with duvelisib, 0.061. Also, the log2 fold change with gandotinib is 0.061; with tozasertib it was -0.028; in experiment [5] it was 0.023; with ispinesib, -0.046.

As to CNN1 (UniProt P51911), the log2 fold change with filanesib is -0.051; with zotarolimus it was 0.047; with idasanutlin it was -0.048; with alisertib, -0.055; in experiment [1], 0.182; with gefitinib, -0.14. Also, the log2 fold change was 0.059 in experiment [2]; -0.068 with lapatinib; 0.172 in the experiment with pictilisib; -0.052 in experiment [3]; 0.045 in experiment [6]; -0.121 in [4]. For the same target, the log2 fold change is -0.673 (active) with gandotinib and -0.151 in the experiment with tozasertib.

For the target CLN8 (UniProt Q9UBY8), the log2 fold change with filanesib was 0.068; with zotarolimus, 0.13; with idasanutlin, -0.145; with alisertib it was 0.04; in experiment [1], -0.019; with gefitinib it was 0.075. For the same target, the log2 fold change in experiment [2] is -0.015; in the experiment with lapatinib it was 0.012; in experiment [3], -0.006; in experiment [4] it was 0.161; with duvelisib, 0.049; with gandotinib, -0.1. Further, the log2 fold change in the experiment with tozasertib was -0.05; in experiment [5], -0.09; with ispinesib it was -0.15.

As for CPNE5 (UniProt Q9HCH3), the log2 fold change in the experiment with zotarolimus is -0.102; in [4] it was 0.148; in the experiment with tozasertib, 0.374.

As for CLPTM1L (UniProt G5E9Z2), the log2 fold change is -0.235 with filanesib; -0.101 in the experiment with zotarolimus; -0.446 in the experiment with idasanutlin; -0.199 in the experiment with alisertib; -0.142 with gefitinib; 0.099 in experiment [2]. For the same target, the log2 fold change was -0.317 in [3]; 0.073 in [6]; 0.067 in experiment [4]; -0.382 with gandotinib; -0.049 in the experiment with tozasertib.

With CCNDBP1 (UniProt O95273), the log2 fold change with filanesib was 0.016; in the experiment with zotarolimus it was -0.102; with idasanutlin it was 0.063; with alisertib it was -0.012; in the experiment with gefitinib, -0.33 (active); in [2] it was 0.125. Moreover, the log2 fold change is 0.009 with pictilisib; 0.016 in experiment [3]; 0.06 in [4]; 0.016 with duvelisib; -0.066 in the experiment with gandotinib; 0.1 with tozasertib. Also, the log2 fold change in [5] was 0.043; in the experiment with ispinesib, -0.029.

As for CLASP2 (UniProt O75122), the log2 fold change was 0.015 in experiment [7]; 0.235 with zotarolimus; 0.101 with idasanutlin; -0.025 with alisertib; 0.125 in experiment [1]; 0.071 in the experiment with gefitinib. Besides, the log2 fold change in [2] was 0.072; with lapatinib it was 0.032; in the experiment with crizotinib it was -0.21; in experiment [4], 0.155; with doramapimod it was 0.132; in the experiment with ispinesib it was -0.007.

On to CLINT1 (UniProt Q14677), for which the log2 fold change is -0.371 in experiment [7]; 0.263 with zotarolimus; -0.012 in the experiment with idasanutlin; -0.137 in the experiment with alisertib; 0.077 with gefitinib; -0.055 in experiment [2]. Besides, the log2 fold change is 0.166 with crizotinib; 0.005 in [4]; -0.08 in the experiment with duvelisib; 0.074 in the experiment with tozasertib; -0.155 in [5]; 0.154 with doramapimod.

Take CDK2AP2 (UniProt O75956): the log2 fold change in experiment [7] is 0.078; with zotarolimus, -0.022; with idasanutlin, -0.043; in the experiment with alisertib, -0.019; with gefitinib it was -0.009; in [2] it was -0.11. Besides, the log2 fold change with crizotinib was 0.213; in [6], 0.173; in experiment [4], -0.015; with doramapimod, -0.014; with ispinesib, -0.011.

For the target CD68 (UniProt P34810), the log2 fold change with filanesib is 0.05; with alisertib, -0.126; in experiment [2], -0.025; in experiment [3] it was -0.016.

Regarding CD84 (UniProt Q9UIB8), the log2 fold change is -0.009 with filanesib; -0.194 with zotarolimus; -0.082 with idasanutlin; 0.049 in [3]; -0.201 in experiment [6]; -0.149 in experiment [4]. In addition, the log2 fold change with duvelisib is 0.036; with tozasertib, -0.055; in experiment [5], 0.056.

Consider CRMP1 isoform 2 (UniProt Q14194), for which the log2 fold change is 0.067 in the experiment with filanesib; -0.045 with zotarolimus; 0.172 with idasanutlin; -0.407 with gefitinib; 0.107 in the experiment with pictilisib; 0.024 in experiment [3]. For the same target, the log2 fold change in [4] was 0.08; with duvelisib, 0.208; in the experiment with gandotinib, -0.132; with tozasertib it was -0.602; in experiment [5] it was -0.003.

Source of the values: the supplement of paper PMC10849652.
